A short description of the experiment: SV40 cytopathic effect inhibition and cytotoxicity, confirmation, BSC cells, set 3 (AID 485276). Particulars: series mostly up to 200 µM.

Molecules are shown by their SMILES. Measured potencies and affinities stand elsewhere. Calls of active or inactive are those of the source. The rule behind the calls is not given here.

Regarding `Oc1ccc(Cc2ccc(O)cc2)cc1`, the compound was called inactive.

The record behind these values is PubChem BioAssay AID485276 (Southern Research Specialized Biocontainment Screening …, 2010).
